In PubChem BioAssay (NCI) one finds growth data, which are given here for 5 compounds.

The panel holds about 83,000 compounds, 20% with a hit somewhere; the sample as a whole holds those more often.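 Percent growth is the endpoint: 0 to 100 indicates growth inhibition (40 means 60% inhibition), 0 means no net growth, and negative values indicate cell death.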 A number with no mark means an inactive call. Activity calls are given as the source filed them. How the source made its calls: active means growth percent below 10; inactive means the rest.

Among the test systems are NCI-H23 lung; NCI-H226 lung; NCI-H322M lung; HOP-62 NSCLC; NCI-H460 lung; HOP-92 NSCLC; NCI-H522 lung; A549/ATCC NSCLC; 786-0 renal; COLO 205 colon.
What all share (assay): NCI-60 one-dose screen, 48 h (100 = growth as untreated, 0 = no growth, -100 = all killed)
Holding throughout (settings): 10 µM unless noted

As for `CCOc1ccc(C(CN2CCOCC2)C(C)=O)cc1OC` (centres undefined), the growth in the assay on NCI-H23 lung was 98.9%; in the assay on NCI-H226 lung, 98.9%; with NCI-H322M lung, 117%; in the assay with HOP-62 NSCLC, 104%; with NCI-H460 lung it was 108%; with HOP-92 NSCLC, 102%. For the same compound, the growth is -51.6% (active) in the assay with NCI-H522 lung, 101% in the assay on A549/ATCC NSCLC, 63.7% with 786-0 renal and 58% in the assay with COLO 205 colon.

On to `CCCC[n+]1c(/C=C\c2c(OC)cc(OC)cc2OC)ccc2ccccc21`, for which the growth in the assay with NCI-H23 lung is -4.06% (active); with NCI-H226 lung, 9.84% (active); in the assay on NCI-H322M lung, 4.8% (active); in the assay with HOP-62 NSCLC, 13.8%; in the assay with NCI-H460 lung it was -43.2% (active); in the assay on HOP-92 NSCLC, -20% (active). Besides, the growth with NCI-H522 lung is -73.4% (active); in the assay with A549/ATCC NSCLC, -22.9% (active); in the assay with 786-0 renal, 21.5%; in the assay on COLO 205 colon it was -53.3% (active).

With `NCCCN(CCCN)CCCNCc1c2ccccc2c(CNCCCN(CCCN)CCCN)c2ccccc12`, the growth with NCI-H23 lung is 92.2%; in the assay on NCI-H226 lung it was 87.2%; with NCI-H322M lung, 84.4%; with HOP-62 NSCLC, 87.2%; in the assay with NCI-H460 lung, 93.9%; in the assay on HOP-92 NSCLC, 95.9%. The growth is 89.7% with NCI-H522 lung, 95.2% with A549/ATCC NSCLC, 99.1% in the assay on 786-0 renal and 95.9% with COLO 205 colon.

`CCCCCCCCCCCC[S+](C)CC(=O)[O-]` (centres undefined): the growth in the assay on NCI-H23 lung was 25.9%; in the assay with NCI-H226 lung it was 44.3%; in the assay with NCI-H322M lung it was 89.4%; in the assay on HOP-62 NSCLC it was 38.7%; with NCI-H460 lung, 54%; in the assay with HOP-92 NSCLC it was 30.7%. Moreover, the growth in the assay with NCI-H522 lung was 46.5%; in the assay with A549/ATCC NSCLC, 68.4%; with 786-0 renal, 23.3%; with COLO 205 colon it was 2.95% (active).

`CC(C)(C)c1ccc(CCO)cc1`: the growth in the assay with NCI-H23 lung is 97.5%; in the assay on NCI-H226 lung it was 91.8%; with NCI-H322M lung, 84.5%; with HOP-62 NSCLC, 97.5%; in the assay with NCI-H460 lung, 109%; with HOP-92 NSCLC, 100%. For the same compound, the growth in the assay on NCI-H522 lung is 85.4%; with 786-0 renal, 98.2%; in the assay on COLO 205 colon, 110%.
